High-throughput results as filed in PubChem BioAssay.
M1 antagonist: antagonists of rat M1 muscarinic receptor; P08482; CHO-M1 cells, Fluo-4 calcium, ACh EC80 antagonist mode; hits give low values; B-score at 10 µM; 3.4% of 64,000 active;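 active = calcium fluorescence response, raw or row-and-column corrected B-score, differing from the plate sample mean either way at a set confidence level, mostly lower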
PLAP act: activators of human placental alkaline phosphatase; activation fold at 20 µM; P05187; purified PLAP enzyme, luminescent substrate read-out; hits give high values; 1.2% of 96,000 active; AID 696; in the data active = activation fold above about 2
M1 ag: M1 muscarinic receptor agonism. CHO-M1 cells, Fluo-4 calcium fluorescence, agonist mode; hits give high values. B-score at 10 µM. 3% of 64,000 active;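 active = fluorescence rise, raw or as B-score row- and column-corrected plate score, outside the 99.7% band of its plate's samples, either direction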
Cav3 T inh: inhibitors of human Cav3.2 T-type calcium channel; B-score at 10 µM; O95180; AID 449739; 4% of 100,000 active; Cav3.2-expressing cells, Fluo-4 calcium fluorescence FDSS; hits give low values;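 active = single-dose well whose peak fluorescence ratio is a statistical outlier from its plate by either plate-standardised score or position-corrected B-score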
Target sequence (O95180 whole entry, looked up): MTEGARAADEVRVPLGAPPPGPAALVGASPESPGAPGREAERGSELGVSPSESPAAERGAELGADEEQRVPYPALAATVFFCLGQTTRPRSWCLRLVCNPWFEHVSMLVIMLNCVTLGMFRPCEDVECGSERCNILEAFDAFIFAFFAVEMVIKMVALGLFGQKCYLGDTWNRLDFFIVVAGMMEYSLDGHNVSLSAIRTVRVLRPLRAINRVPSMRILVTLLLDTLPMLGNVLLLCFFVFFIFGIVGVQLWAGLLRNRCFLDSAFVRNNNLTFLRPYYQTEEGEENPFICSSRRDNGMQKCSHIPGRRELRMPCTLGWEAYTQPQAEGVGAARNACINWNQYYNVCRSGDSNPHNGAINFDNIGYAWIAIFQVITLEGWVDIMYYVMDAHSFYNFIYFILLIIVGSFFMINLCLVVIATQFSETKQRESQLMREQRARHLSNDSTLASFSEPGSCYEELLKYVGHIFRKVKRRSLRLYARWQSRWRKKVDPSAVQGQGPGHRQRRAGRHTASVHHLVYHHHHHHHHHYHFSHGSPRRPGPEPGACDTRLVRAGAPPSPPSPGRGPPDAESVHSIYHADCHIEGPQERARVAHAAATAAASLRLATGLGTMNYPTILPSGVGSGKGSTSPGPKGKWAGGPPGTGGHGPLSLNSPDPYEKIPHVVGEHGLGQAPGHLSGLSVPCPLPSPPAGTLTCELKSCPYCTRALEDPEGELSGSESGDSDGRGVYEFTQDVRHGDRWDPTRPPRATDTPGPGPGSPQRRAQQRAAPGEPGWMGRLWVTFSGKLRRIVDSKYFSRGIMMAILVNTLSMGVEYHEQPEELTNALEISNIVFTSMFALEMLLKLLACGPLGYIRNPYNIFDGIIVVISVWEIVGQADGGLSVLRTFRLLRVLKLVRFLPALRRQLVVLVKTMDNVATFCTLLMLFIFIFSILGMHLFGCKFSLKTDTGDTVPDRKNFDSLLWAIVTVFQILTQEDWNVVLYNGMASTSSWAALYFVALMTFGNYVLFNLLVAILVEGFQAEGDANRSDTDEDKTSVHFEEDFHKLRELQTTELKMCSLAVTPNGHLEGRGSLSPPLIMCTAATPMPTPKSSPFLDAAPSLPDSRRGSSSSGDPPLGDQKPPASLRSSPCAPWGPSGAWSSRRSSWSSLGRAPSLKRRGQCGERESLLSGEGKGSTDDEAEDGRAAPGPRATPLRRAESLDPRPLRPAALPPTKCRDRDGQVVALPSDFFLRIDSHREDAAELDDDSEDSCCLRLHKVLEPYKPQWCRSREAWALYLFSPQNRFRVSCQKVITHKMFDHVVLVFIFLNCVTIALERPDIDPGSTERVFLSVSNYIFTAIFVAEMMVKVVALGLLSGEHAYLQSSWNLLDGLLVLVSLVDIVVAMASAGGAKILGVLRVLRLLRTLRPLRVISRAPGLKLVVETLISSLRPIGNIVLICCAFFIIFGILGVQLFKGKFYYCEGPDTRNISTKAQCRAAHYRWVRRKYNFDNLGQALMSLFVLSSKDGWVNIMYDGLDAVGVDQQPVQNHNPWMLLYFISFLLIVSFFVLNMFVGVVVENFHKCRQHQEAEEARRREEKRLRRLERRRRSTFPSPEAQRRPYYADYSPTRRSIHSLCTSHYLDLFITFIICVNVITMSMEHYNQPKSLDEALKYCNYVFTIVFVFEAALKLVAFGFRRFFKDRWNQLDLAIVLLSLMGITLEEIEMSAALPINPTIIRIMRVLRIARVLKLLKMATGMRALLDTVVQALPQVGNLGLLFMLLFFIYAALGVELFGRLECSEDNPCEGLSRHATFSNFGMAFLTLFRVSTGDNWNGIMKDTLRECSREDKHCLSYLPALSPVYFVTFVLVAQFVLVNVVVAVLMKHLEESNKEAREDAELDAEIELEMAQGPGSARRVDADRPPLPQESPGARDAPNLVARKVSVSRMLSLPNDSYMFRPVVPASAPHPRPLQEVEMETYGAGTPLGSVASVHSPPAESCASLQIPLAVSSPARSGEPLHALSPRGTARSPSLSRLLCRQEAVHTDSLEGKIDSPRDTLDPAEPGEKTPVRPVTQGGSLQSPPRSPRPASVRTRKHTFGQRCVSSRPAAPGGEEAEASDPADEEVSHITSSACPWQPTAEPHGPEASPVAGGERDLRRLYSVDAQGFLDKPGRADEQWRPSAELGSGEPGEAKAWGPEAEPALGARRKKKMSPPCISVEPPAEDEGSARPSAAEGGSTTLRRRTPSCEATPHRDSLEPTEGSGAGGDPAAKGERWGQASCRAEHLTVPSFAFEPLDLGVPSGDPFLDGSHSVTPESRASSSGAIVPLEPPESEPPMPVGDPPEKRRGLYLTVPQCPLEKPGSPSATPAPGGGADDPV
The depositor's hits bear a star; . = no result shown. This is a sample that favours compounds with a hit; in the whole collection about 7.6% have one here.

SMILES	M1 antagonist	PLAP act	M1 ag	Cav3 T inh
NC1CCCCC1N=Cc1c(O)n(Cc2ccc(F)cc2)c(=O)[nH]c1=O (stereo unspecified)	-0.14	2.8*	0.26	0.34
COc1cccc(C2C([N+](=O)[O-])=C(N)Oc3c2c(=O)oc2ccccc32)c1 (stereo unspecified)	.	0.9	.	1.2
CCOC(=O)[C@]1(C#N)[C@@H]2C=CC(C(C)=O)=CN2[C@@H](C(N)=O)[C@@H]1c1ccsc1	-0.2	1.2	26*	0.49
Nc1c(C(=O)NC2CCCC2)c2nc3ccccc3nc2n1CC1CCCO1 (stereo unspecified)	0.72	1.6	-0.053	-6.4*
CCOC(=O)C(O)(c1ccc(N(C)C(=O)COc2ccccc2)cc1)C(F)(F)F (stereo unspecified)	.	.	.	0.43
CCOC(=O)N(C)c1ccc(C(O)(C(=O)OC)C(F)(F)F)cc1 (stereo unspecified)	.	.	.	0.46
CCCCn1c(O)c(C=NC2CCCCC2N)c(=O)[nH]c1=O (stereo unspecified)	0.55	1.5	1.8	0.29
CCOC(=O)C(O)(c1ccc(N(CC)S(=O)(=O)c2ccc(C)cc2)cc1)C(F)(F)F (stereo unspecified)	.	1	.	-6.2*
CC1(C)NC(=O)[C@H]2CCCN21	.	.	.	1
O=C1C2CCN(CC2)C1Cc1ccc(OCCOc2ccccc2)cc1 (stereo unspecified)	-0.48	1.4	0.23	0.67
N#Cc1ccccc1Cn1cc(C(=O)c2cccs2)c2ccccc21	0.72	0.9	-0.12	-0.55
CC(C)(C)c1nc(NCc2ccc3c(c2)OCO3)c2nnn(Cc3ccccc3Cl)c2n1	.	.	.	0.25
Nc1c(C(=O)OCC2CCCO2)c2nc3ccccc3nc2n1Cc1cccs1 (stereo unspecified)	0.38	1.7	0.16	-2.4
CN1/C(=C\C=C\C2=[N+](C)c3ccc4ccccc4c3C2(C)C)C(C)(C)c2ccccc21	.	0.6	.	-5.9*
CCC(=NCc1ccco1)c1c(O)n(C2CCCCC2)c(=O)[nH]c1=O	0.4	0.9	0.3	-6.8*
O=C(c1cccs1)c1cn(Cc2ccccc2Cl)c2ccccc12	.	0.7	.	-6.2*
O=c1[nH]c(=O)n(CCc2ccccc2)c(O)c1C=NCc1ccc2c(c1)OCO2	.	1.1	.	.
Cc1ccc(-n2c(O)c(C=NC3CCCCC3N)c(=O)[nH]c2=O)cc1C (stereo unspecified)	1.2	2.2*	-0.84	-0.02
CCN(c1ccc(C(O)(C(=O)OC)C(F)(F)F)cc1)S(=O)(=O)c1ccc(C)cc1 (stereo unspecified)	.	1.1	.	-4.9*
CCCC/C(C)=C/[C@@H](NP(=O)(c1ccccc1)c1ccccc1)c1ccccc1	.	.	.	-2.3
Cc1ccc(N2C(=O)/C(=C/c3ccc(CN(CCC#N)S(C)(=O)=O)o3)C(=O)NC2=S)cc1C	.	1.4	.	1.2
C[N+]1(C)CCC(OC(=O)C(c2ccccc2)c2ccccc2)CC1	.	.	.	-4.4*
CCCc1[nH]nc2c1C1(C(=O)N(CC(N)=O)c3ccccc31)C(C(=O)OC)=C(N)O2 (stereo unspecified)	2.3*	1.5	1.8	.
C[C@H]1CCC[C@H](O)CCCCCc2cc(O)cc(O)c2C(=O)O1	2.4*	1.3	-0.13	.
CCCCCCCC(=O)NC(Oc1ccccc1[N+](=O)[O-])C(Cl)(Cl)Cl (stereo unspecified)	.	1	.	-6.9*
SMILES	M1 antagonist	PLAP act	M1 ag	Cav3 T inh
O=C(O)c1cccc2nc3ccccc3nc12	.	.	.	0.68
Cc1ccc(C2N(c3cc(C)on3)C(=O)C3CCCN32)cc1 (stereo unspecified)	0.34	1.1	-0.25	0.23
COc1ccc(C=O)cc1O	.	.	.	-0.052
CN1C(=O)/C(=C/c2ccc(N3CCCCCC3)o2)C(=O)NC1=S	.	.	.	-4.5*
COc1cc(NC(=O)CN2C3CCC2CC(O)(c2cccnc2)C3)cc(OC)c1 (stereo unspecified)	.	0.8	.	0.62
CCOC(=O)c1ccccc1NC(=O)c1c(O)[nH]c(=O)[nH]c1=O	.	.	.	-0.15
COc1ccccc1CCNC1CCC(C(C)(C)C)CC1 (stereo unspecified)	.	1.4	.	-1.6
CCOC(=O)c1ccc(NC(=O)c2c(O)[nH]c(=O)[nH]c2=O)cc1	0.27	1.1	86*	.
O=P(Nc1ccccc1)(Nc1ccccc1)Oc1cccc(Cl)c1	.	0.8	.	-7.1*
CCCCn1c(O)c(C(C)=NC(Cc2c[nH]c3ccccc23)C(=O)OC)c(=O)[nH]c1=O (stereo unspecified)	0.017	1.1	-0.044	-4.3*
NC(=O)c1cn(C2OC(CO)C(O)C2O)c2ncnc(N)c12 (stereo unspecified)	.	.	.	-4.7*
CN1C(=O)/C(=C\c2ccc(N3CCCCC3)o2)C(=O)NC1=S	.	0.4	.	-4.8*
